The nature of test [1]: antimalarial activity against Dd2 strain (AID 2302;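 active means growth inhibition above 50% at the single 2 µM test dose, taken to imply half-maximal potency below 2 µM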;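 further: 0% = DMSO untreated growth and 100% = chloroquine plus artemisinin killed control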). The settings on record: P. falciparum Dd2 in RBCs, LDH growth readout, 72 h; at 2 µM; active compounds read high.
The nature of test [2]: HepG2 cytotoxicity, primary screen, cytotoxicity control for P. falciparum antimalarial project, cell-based, ATP luminescence (AID 2303;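 active means inhibition above 50%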;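 further: 0% = DMSO wells and 100% = digitonin-killed cells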). The settings on record: HepG2 viability, 24-48 h, at 10 µM, active compounds read high.
Test [3] deals with L-lactate dehydrogenase (Plasmodium falciparum (isolate CDC / Honduras)) (UniProt Q27743). Kind of test: PfLDH activity inhibition – cell lysate, 3D7 strain, counter-screen for P. falciparum growth inhibition project (AID 2304).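 Further: 0% = vehicle and 100% = reference inhibitor.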 The conditions noted are these: P. falciparum 3D7 crude extract, LDH APAD/NBT absorbance; at 2 µM; active compounds read high. On the technique in general: A counterscreen serves to expose hits that act by an unwanted route or on another target.

Test [4] can be described thus: inhibition of 3D7 malaria parasite growth – strain 3D7 (AID 2306).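 Further: 0% = DMSO wells and 100% = chloroquine plus artemisinin control wells.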 The conditions noted are these: P. falciparum 3D7 erythrocytic growth, LDH absorbance, 72 h; at 2 µM; active compounds read high.
The target of test [5] is Calcium-dependent protein kinase 1 (Plasmodium falciparum (isolate 3D7)) (UniProt P62344). The test is described as follows: PfCDPK1 kinase inhibitors, biochemical, TCAMS library (AID 1159585; cut-off not given, nearly all actives have IC50 up to about 0.98 µM;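 further: inhibitors leave more ATP so luminescence rises with inhibition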). The conditions noted are these: recombinant PfCDPK1, Kinase-Glo ATP depletion luminescence. Background: In Kinase-Glo more light means more ATP remaining.
For test [6], the target named is Plasmodium falciparum protein kinase 6 (PK6, PF3D7_1337100) (UniProt Q8IDW1). The test is described as follows: PfPK6 kinase inhibitors, biochemical, TCAMS library (AID 1159586). The settings on record: recombinant PfPK6, Kinase-Glo ATP depletion luminescence.
In test [7] the target is Protein kinase 7 (PK7), Plasmodium falciparum 3D7 (PF3D7_0213400) (UniProt Q7YTF7). The test is described as follows: inhibition of Plasmodium PK7 catalytic activity – biochemical, TCAMS antimalarial set, Kinase-Glo luminescence (AID 1159587). The conditions noted are these: recombinant PfPK7, Kinase-Glo ATP depletion luminescence.
The target in test [8] is Calcium-dependent protein kinase 4 (Plasmodium falciparum (isolate 3D7)) (UniProt Q8IBS5). Kind of test: PfCDPK4 kinase inhibitors, biochemical, TCAMS library (AID 1159588; cut-off not given, nearly all actives have IC50 up to about 0.91 µM). The settings on record: recombinant PfCDPK4, Kinase-Glo ATP depletion luminescence.

Unmarked numbers belong to inactive results. For part of these data: Potency and affinity values are given separately. Active and inactive are the calls of the source. Unless noted, how the calls were made is not given here.

In general, inhibition refers to the change of the read-out against control, counted positive when it falls.

L-lactate dehydrogenase (Plasmodium falciparum (isolate CDC / Honduras)), sequence (Q27743 whole entry, looked up): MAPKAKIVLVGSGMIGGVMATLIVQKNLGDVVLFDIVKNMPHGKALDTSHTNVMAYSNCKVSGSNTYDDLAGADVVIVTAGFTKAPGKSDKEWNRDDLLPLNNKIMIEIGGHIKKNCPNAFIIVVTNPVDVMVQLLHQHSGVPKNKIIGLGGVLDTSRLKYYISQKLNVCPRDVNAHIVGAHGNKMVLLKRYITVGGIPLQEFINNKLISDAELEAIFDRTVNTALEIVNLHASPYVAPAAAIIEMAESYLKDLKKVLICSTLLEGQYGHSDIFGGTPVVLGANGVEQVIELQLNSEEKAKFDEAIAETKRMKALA
Calcium-dependent protein kinase 1 (Plasmodium falciparum (isolate 3D7)), sequence (P62344 whole entry, looked up): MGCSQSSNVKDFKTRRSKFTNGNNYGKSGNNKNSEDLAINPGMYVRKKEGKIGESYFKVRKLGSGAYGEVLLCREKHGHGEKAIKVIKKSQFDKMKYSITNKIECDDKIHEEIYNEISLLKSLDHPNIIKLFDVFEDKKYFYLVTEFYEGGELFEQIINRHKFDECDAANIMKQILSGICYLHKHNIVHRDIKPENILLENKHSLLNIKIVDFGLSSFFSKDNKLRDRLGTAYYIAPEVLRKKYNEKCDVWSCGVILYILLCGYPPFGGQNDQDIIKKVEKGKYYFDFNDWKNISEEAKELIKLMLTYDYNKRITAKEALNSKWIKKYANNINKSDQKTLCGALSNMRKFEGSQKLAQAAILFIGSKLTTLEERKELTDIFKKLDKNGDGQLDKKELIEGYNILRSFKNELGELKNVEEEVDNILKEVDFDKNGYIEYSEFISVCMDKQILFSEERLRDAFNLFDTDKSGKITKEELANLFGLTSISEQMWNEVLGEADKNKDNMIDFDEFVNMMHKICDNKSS
Protein kinase 7 (PK7), Plasmodium falciparum 3D7 (PF3D7_0213400), sequence (Q7YTF7 1-343): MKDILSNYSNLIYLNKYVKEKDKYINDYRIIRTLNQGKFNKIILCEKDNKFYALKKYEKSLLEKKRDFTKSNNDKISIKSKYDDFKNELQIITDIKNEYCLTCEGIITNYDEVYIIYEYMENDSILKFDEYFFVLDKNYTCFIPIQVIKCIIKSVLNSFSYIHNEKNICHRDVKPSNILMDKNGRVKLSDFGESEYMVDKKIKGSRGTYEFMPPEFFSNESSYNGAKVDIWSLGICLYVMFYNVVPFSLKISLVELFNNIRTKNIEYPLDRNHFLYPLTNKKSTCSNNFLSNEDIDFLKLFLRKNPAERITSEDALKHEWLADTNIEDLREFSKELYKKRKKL
Calcium-dependent protein kinase 4 (Plasmodium falciparum (isolate 3D7)), sequence (Q8IBS5 whole entry, looked up): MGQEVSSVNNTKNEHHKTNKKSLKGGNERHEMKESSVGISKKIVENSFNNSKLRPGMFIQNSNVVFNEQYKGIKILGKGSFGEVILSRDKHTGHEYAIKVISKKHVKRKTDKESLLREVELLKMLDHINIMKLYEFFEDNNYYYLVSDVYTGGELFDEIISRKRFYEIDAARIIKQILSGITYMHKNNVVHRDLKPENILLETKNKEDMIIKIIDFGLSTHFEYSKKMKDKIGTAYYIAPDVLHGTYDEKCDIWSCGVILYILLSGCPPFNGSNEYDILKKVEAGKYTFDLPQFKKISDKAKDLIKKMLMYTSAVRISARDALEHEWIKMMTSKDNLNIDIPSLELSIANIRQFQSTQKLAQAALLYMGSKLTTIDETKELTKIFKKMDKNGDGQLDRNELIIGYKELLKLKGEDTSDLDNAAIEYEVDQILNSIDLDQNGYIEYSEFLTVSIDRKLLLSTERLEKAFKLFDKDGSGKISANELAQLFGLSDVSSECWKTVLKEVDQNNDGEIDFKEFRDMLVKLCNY
Plasmodium falciparum protein kinase 6 (PK6, PF3D7_1337100), sequence (Q8IDW1 1-305): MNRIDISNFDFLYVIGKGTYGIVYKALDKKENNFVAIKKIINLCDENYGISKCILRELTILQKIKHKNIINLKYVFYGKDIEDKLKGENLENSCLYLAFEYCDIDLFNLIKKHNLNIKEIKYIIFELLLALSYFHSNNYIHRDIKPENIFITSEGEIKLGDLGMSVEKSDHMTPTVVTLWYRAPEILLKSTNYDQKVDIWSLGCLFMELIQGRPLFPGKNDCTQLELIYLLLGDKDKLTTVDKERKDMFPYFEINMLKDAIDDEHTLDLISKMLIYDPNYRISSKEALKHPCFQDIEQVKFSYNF

Regarding `CCC(C)(C)NC(=O)C(c1cccc(OC)c1)N(C(=O)CNC(=O)c1cccs1)c1ccc2c(c1)OCCO2` (stereo not drawn), the growth inhibition is 76% (active) in test [1] and 100% (active) in test [4]. For the same compound, the inhibition in test [2] and in test [3] was -7% throughout. The result in test [5], in test [6], in test [7] and in test [8] was inactive.
As for `O=S(=O)(c1ccc(NC(=S)NN=Cc2ccccn2)cc1)N1CCCCC1`, the growth inhibition was 56% (active) in test [1] and 98% (active) in test [4]. Moreover, the inhibition was 43% in test [2] and -5% in test [3]. For the same compound, the result in test [5], in test [6], in test [7] and in test [8] was inactive.
`CC[C@H](C)CNC(=O)c1cncc(-c2cccc(CN(C)C3CCN(C)CC3)c2)c1`: the growth inhibition was 59% (active) in test [1] and 101% (active) in test [4]. Besides, the inhibition was 9% in test [2] and 1% in test [3]. Also, the result in test [5], in test [6], in test [7] and in test [8] was inactive.
`Clc1ccc2c(NCc3ccccc3)ccnc2c1`: the growth inhibition was 100% (active) in test [1] and 101% (active) in test [4]. Further, the values for the inhibition in test [2] and in test [3] were 40% and 1%, respectively. Moreover, the result in test [5], in test [6], in test [7] and in test [8] was inactive.
As to `COc1cc(C(=O)Nc2cccc(-c3nc4ccccc4[nH]3)c2)ccc1OC(C)=O`, the growth inhibition in test [1] was 37%; in test [4] it was 83% (active). The results for the inhibition in test [2] and in test [3] were 16% and -4%, respectively. Also, the result in test [5], in test [6], in test [7] and in test [8] was inactive.
As for `C=CCOC(=O)O[C@@H]1[C@@H](OC(=O)OCC=C)[C@@H](OC)O[C@H](COC(c2ccccc2)(c2ccccc2)c2ccccc2)[C@H]1OC(=O)OCC=C`, the growth inhibition was 96% (active) in test [1] and 95% (active) in test [4]. Further, the inhibition in test [2] was 5%; in test [3], 2%. Besides, the outcome in test [5], in test [6], in test [7] and in test [8] was inactive.
In the case of `COc1ccc(NC(=O)Nc2cccc(-c3ccc(-c4nc5ccc(C(F)(F)F)cc5[nH]4)cc3)c2)cc1`, the growth inhibition is 29% in test [1] and 101% (active) in test [4]. The inhibition in test [2] was 46%; in test [3] it was 6%. For the same compound, the outcome in test [5], in test [6], in test [7] and in test [8] was inactive.
In the case of `CC(C)(C)c1ccc(NC(=O)c2cccc(CN3CCCN(Cc4ccsc4)CC3)c2)cc1`, the figures for the growth inhibition in test [1] and in test [4] were 3% and 96% (active), respectively. Further, the inhibition in test [2] is 33%; in test [3], -4%. Also, the outcome in test [5], in test [6], in test [7] and in test [8] was inactive.
Regarding `O=C(NCCCCCN1CCCN(C(=O)Nc2ccc(Cl)c(C(F)(F)F)c2)CC1)[C@@H]1C[C@H]1c1ccc(Cl)c(Cl)c1`, the growth inhibition in test [1] is 1%; in test [4], 100% (active). Also, the inhibition in test [2] is 41%; in test [3], 3%. Besides, the outcome in test [5], in test [6], in test [7] and in test [8] was inactive.
Consider `CCOc1ccc(-c2nonc2NC(=O)CC(C)C)cc1OCC`, for which the growth inhibition in test [1] is 37%; in test [4], 92% (active). Moreover, the inhibition in test [2] was -1%; in test [3] it was 6%. Further, the outcome in test [5], in test [6], in test [7] and in test [8] was inactive.
Regarding `COc1cccc(NC(=O)NC2CCN(c3ccnc(Nc4cc(OC)c(OC)c(OC)c4)n3)C2)c1` (stereo not drawn), the growth inhibition in test [1] is 57% (active); in test [4], 95% (active). Moreover, the inhibition is 8% in test [2] and -2% in test [3]. Further, the result in test [5], in test [6], in test [7] and in test [8] was inactive.
Take `COc1cc2nc(NCCc3ccccc3)nc(NC(C)c3ccccc3)c2cc1OC` (stereo not drawn): the values for the growth inhibition in test [1] and in test [4] were 100% (active) and 99% (active), respectively. For the same compound, the inhibition in test [2] is 9%; in test [3] it was 1%. Also, the result in test [5], in test [6], in test [7] and in test [8] was inactive.
Take `Cc1cc(N2CCN(CC3CCN(C)CC3)CC2)nc(Nc2ccc(Cl)cc2)n1`: the growth inhibition in test [1] is 89% (active); in test [4], 99% (active). Besides, the inhibition in test [2] was 20%; in test [3], -6%. The outcome in test [5], in test [6], in test [7] and in test [8] was inactive.
For the compound `Cc1ccc2nc(C)cc(NN=Cc3cccc(Cl)c3)c2c1`, the figures for the growth inhibition in test [1] and in test [4] were 98% (active) and 102% (active), respectively. The values for the inhibition in test [2] and in test [3] were 12% and 2%, respectively. Further, the outcome in test [5], in test [6], in test [7] and in test [8] was inactive.
`CCN(CCCN1CCCCC1)c1cc(C)nc(Nc2cccc(C(F)(F)F)c2)n1`: the growth inhibition in test [1] is 88% (active); in test [4] it was 102% (active). Besides, the inhibition in test [2] is 25%; in test [3], 5%. For the same compound, the result in test [5], in test [6], in test [7] and in test [8] was inactive.
Take `O=S(=O)(NCCN1CCCC1)c1cccc(-c2cccc(CNCc3ccccc3)c2)c1`: the values for the growth inhibition in test [1] and in test [4] were 73% (active) and 97% (active), respectively. The figures for the inhibition in test [2] and in test [3] were 32% and -7%, respectively. For the same compound, the outcome in test [5], in test [6], in test [7] and in test [8] was inactive.
With `Cc1nc2c(s1)c(=O)cc(CCc1cccc(F)c1F)n2CC(=O)N(Cc1ccc(-c2ccc(C(F)(F)F)cc2)cc1)C1CCN(C(C)C)CC1`, the growth inhibition in test [1] is 82% (active); in test [4] it was 100% (active). For the same compound, the figures for the inhibition in test [2] and in test [3] were 98% (active) and 0%, respectively. The outcome in test [5], in test [6], in test [7] and in test [8] was inactive.
With `O=C(Nc1ccccc1Br)c1cn(-c2ccccc2)nc1-c1cccc([N+](=O)[O-])c1`, the growth inhibition in test [1] was 36%; in test [4], 92% (active). Also, the inhibition in test [2] was 7%; in test [3], -5%. Besides, the result in test [5], in test [6], in test [7] and in test [8] was inactive.
`Cc1cc(Nc2ccc(O)cc2)nc2cc(O)ccc12`: the growth inhibition in test [1] was 9%; in test [4], 100% (active). For the same compound, the inhibition in test [2] is 0%; in test [3], -2%. Further, the outcome in test [5], in test [6], in test [7] and in test [8] was inactive.
`CCCCCCCN1CC[C@@H](C[C@H](N)Cc2ccnc3ccc(OC)cc23)[C@@H](CC)C1`: the growth inhibition is 51% (active) in test [1] and 91% (active) in test [4]. For the same compound, the inhibition was 33% in test [2] and -2% in test [3]. The result in test [5], in test [6], in test [7] and in test [8] was inactive.
For the compound `N#Cc1ccccc1S(=O)(=O)N1CCCC(CNC(=O)[C@H](CC2CCCCC2)NC(=O)c2cc3ccccc3s2)C1` (stereo partly drawn), the growth inhibition in test [1] was 92% (active); in test [4] it was 97% (active). For the same compound, the inhibition is 9% in test [2] and -2% in test [3]. Besides, the result in test [5], in test [6], in test [7] and in test [8] was inactive.

Values taken from PubChem BioAssay.
